# In all, about 330,000 compounds went through this assay and about 4,400 (1.3%) were called active. This is one part of a sample in which actives are shown more often than they occur. Values without a mark were called inactive.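 The calls were made as follows: active = growth inhibition of the mutant yeast at or above 50%; inactive = the rest.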
# Assay: growth inhibitors of tim23-1 mutant yeast, primary screen, luminescence, uHTS (AID 463212);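 also: temperature-sensitive mutant grown at 25 °C; plate controls were DMSO-treated mutant yeast for no effect and medium wells lacking yeast for full effect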
# Conditions: S. cerevisiae tim23-1 growth, BacTiter-Glo luminescence, 24 h; at 20 µM; active compounds read high
row,Structure (SMILES),inhibition
1,CC(=C/c1ccccc1)/C=N/NC(=O)c1cc(C)oc1C,-0.867%
2,O=c1ccc2cc(S(=O)(=O)Nc3ccccc3F)ccc2o1,17.6%
3,CCn1c(=O)c(C(=O)NCc2ccc3c(c2)OCO3)c(O)c2ccccc21,28.6%
4,O=C1COc2ccc(S(=O)(=O)NCCc3ccc(Cl)cc3)cc2N1,8.79%
5,CCc1noc(C)c1C(=O)Nc1nc(-c2ccccc2)cs1,22.5%
6,Cc1ccc(N=Cc2c(O)n(-c3nccs3)c(=O)c3ccccc23)c(C)c1,-3.15%
7,COc1ccc([N+](=O)[O-])cc1-c1nc2ccccc2nc1-c1ccccc1,36.6%
8,O=C(COc1ccccc1F)Nc1nc(-c2ccccn2)cs1,28.7%
9,c1ccc2c(NCC3CCCO3)nc(-c3ccncc3)nc2c1 (centres undefined),13.1%
10,COc1ccc(N2CCN(C(=O)/C(C#N)=C/c3ccccc3)CC2)cc1,40.6%
11,Cc1cccc(N2CCN(C(=O)/C=C/c3ccco3)CC2)c1C,38.9%
12,CCOc1ccc(CC(=O)NCCS(=O)(=O)N2CCN(c3ccccc3)CC2)cc1,-7.53%
13,CC(=O)N1N=C(c2ccccc2)OC1c1cccnc1 (centres undefined),0.277%
14,Oc1ccc(-c2nnc(Nc3ccccc3)c3ccccc23)cc1,-5.13%
15,COc1ccc2c(c1)C(NS(=O)(=O)OCC(Cl)(Cl)Cl)CCC2 (centres undefined),55.4% (active)
16,CN(C)S(=O)(=O)N1CCN(c2ccc([N+](=O)[O-])cc2)CC1,9.07%
17,COc1cc(CC(=O)N/N=C/c2ccccc2)c([N+](=O)[O-])cc1OC,4.64%
18,CC1CCCCC1NC(=O)C1CCCN1S(=O)(=O)c1cccc2nsnc12 (centres undefined),6.89%
19,COc1cccc(-c2nnc(NC(=O)c3ccc(S(=O)(=O)N(CC(C)C)CC(C)C)cc3)o2)c1,11.6%
20,O=C(NC(=S)NC1CCSC1=O)c1ccccc1F (centres undefined),-11.9%

row,Structure (SMILES),inhibition
1,O=C(COC(=O)c1cc[n+]([O-])cc1)Nc1ccc(Cl)c(C(F)(F)F)c1,5.05%
2,COc1cccc(C(=O)Nc2nc3ccc(S(C)(=O)=O)cc3s2)c1,23.6%
3,Cc1cccc(CS(=O)(=O)c2ncc(Cl)c(C(=O)Nc3ccc(F)cc3)n2)c1,39.1%
4,O=C1CN(c2nc(-c3ccccc3)c3cc(Br)ccc3n2)c2ccccc2N1,4.72%
5,O=C(O)c1cc(S(=O)(=O)N2CCCCCC2)c(Cl)cc1Cl,8.13%
6,CCCOc1ccc(/C(O)=C2/C(=O)C(=O)N(CCN(C)C)C2c2ccc(OC)c(OC)c2)cc1 (centres undefined),3.19%
7,CCCc1c(C(=O)Nc2ccc(F)cc2)cnn1-c1ccccc1,55.9% (active)
8,O=C(COC(=O)c1ccc([N+](=O)[O-])cc1Cl)NC(=O)c1ccccc1,-6.06%
9,Clc1ccc(Nc2ccc3ccccc3n2)cc1,84.8% (active)
10,CCc1cccc(NC(=O)CCCN2C(=O)C(c3ccccc3)Oc3cccnc32)c1 (centres undefined),35.3%
11,Cc1nc2sc(C(=O)c3ccccc3)c(N)c2c2c1CCCC2,51.8% (active)
12,CC(C)c1ccc(NC(=O)[C@@H](NC(=O)N2CC(=O)Nc3ccccc32)C(C)C)cc1,10.9%
13,COC(=O)c1sccc1NC(=O)COc1ccc(Cl)cc1,6.02%
14,O=C(NCc1ccccc1Cl)C1CCCO1 (centres undefined),3.86%
15,CCCn1c(N)c(C(=O)CSc2nnc3n2CCCCC3)c(=O)[nH]c1=O,7.27%
16,CCOc1ccccc1C1NC(=O)NC(C)=C1C(=O)OCc1ccco1 (centres undefined),16%
17,Cc1ccc(NC(=S)N2CCN(c3ncccn3)CC2)cc1C,19%
18,CC1(C)C2CCC1(C)C(OC(=O)c1ccc(O)cc1)C2 (centres undefined),70% (active)
19,O=C(N[C@@H]1C/C=C\C[C@@H](CC(=O)N(CCO)Cc2ccccc2)C(=O)N[C@H](Cc2ccccc2)COC1=O)OCC1c2ccccc2-c2ccccc21,22.7%
20,CC1Cn2c(nnc2-c2cccs2)S1 (centres undefined),3.29%

row,Structure (SMILES),inhibition
1,COc1cccc(CNC(C)C(=O)Nc2ccc(S(=O)(=O)N3CCCC3)cc2)c1 (centres undefined),19.6%
2,N/C(=N\OC(=O)CCC1CCCCC1)c1ccccn1,30.2%
3,COc1ccc(N(CC(=O)Nc2ccc(C)cc2C)S(=O)(=O)c2ccccc2[N+](=O)[O-])c(OC)c1,19.7%
4,COc1ccc(CCNC(=O)CCCCCNC(=O)N2CCn3c2nc2ccccc23)cc1OC,15%
5,CC(=O)c1ccc(NC(=O)C2CCCN2S(=O)(=O)c2cccs2)cc1 (centres undefined),14.8%
6,COc1ccc(-c2sc3ccccc3c2-c2ccc(OCCN3CCOCC3)cc2)cc1,28%
7,CCn1c(SCc2cccc(C(=O)O)c2)nnc1-c1ccc(Cl)cc1,10.3%
8,Cc1cccc(C)c1NC(=O)C(Cl)C(=O)c1ccccc1 (centres undefined),80.7% (active)
9,CCOC(=O)Nc1ccc2c(c1)N(C(=O)CN1CCN3CCCC3C1)c1ccccc1CC2 (centres undefined),11.3%
10,CC[C@]1(C(=O)OC)[C@H]2C(=O)N(Cc3ccccc3)C(=O)[C@H]2[C@H]2CN=C(SCc3ccccc3)N21,37.7%
11,NS(=O)(=O)c1ccc(CCNC(=O)CNC(=O)Cc2ccccc2)cc1,7.58%
12,O=C(Nc1nn(Cc2ccccc2F)cc1Br)c1cccs1,17.3%
13,Cc1onc(NC(=O)c2ccc([N+](=O)[O-])o2)c1Br,55.6% (active)
14,CCOCCOCCC(C(=O)O)P(=O)(c1ccccc1)c1ccccc1 (centres undefined),20.6%
15,COc1ccc(CS(=O)/C(Cl)=C(/Cl)C(=O)Nc2ccc(OC)nc2)cc1 (centres undefined),85.7% (active)
16,CCOc1ccccc1NC(=O)Cn1nnc(C(=O)NCc2cccs2)c1N,0.467%
17,CC(C)c1ccc(NC(=S)NC2CC3C=CC2C3)cc1 (centres undefined),50.9% (active)
18,N#C/C(=C\c1cccnc1)C(=O)Nc1ccc(SC(F)F)cc1,76.7% (active)
19,N#C/C(=C\c1ccc(O)c(O)c1)C(=O)NCc1ccccc1,12.3%

# From PubChem BioAssay AID463212 (Sanford-Burnham Center for Chemical Genomics, 2010)
